About 83,000 compounds went through this panel and 20% of them were active in at least one assay; those are over-represented in the sample as a whole.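 Cells were grown in 96-well plates and exposed to the test compound at a single concentration for 48 hours; results are reported as percent growth, with values below 10 considered active.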 Activity calls are given as the source filed them.

One assay concerns HCC-2998 colon. In words: NCI-60 one-dose screen, 48 h (100 = growth as untreated, 0 = no growth, -100 = all killed). The following applies: 10 µM unless noted.
As for `CCN(CC)CCC(=O)c1cccc2ccccc12`, the growth is 97.1% (inactive).
As for `COc1cc(C2C=C(C)N=C3SC=C(C)N32)cc(OC)c1OC` (stereo unspecified), the growth is -90.5% (active).
With `O=C(CCCn1c2c(sc3ccccc32)c(=O)n2nnc(-c3ccccc3)c12)NCCc1cnc[nH]1`, the growth is 25.7% (inactive).
For the compound `O=c1oc2cc(OS(=O)(=O)c3ccc(F)cc3)ccc2c2c1CCCCC2`, the growth is 69.8% (inactive).
For the compound `C=C1C(=O)O[C@H]2[C@H]1CC/C(Cn1cc(-c3ccsc3)nn1)=C\CC[C@@]1(C)O[C@@H]21`, the growth is -46.7% (active).
Same read-out and setting: as for `Cc1cc(NC(=O)COC(=O)c2sc3cc(F)ccc3c2Cl)no1`, the figure is 112% (inactive); as for `CNC(=O)c1cc(Oc2ccc3c(c2)sc2nc(-c4ccc(Cl)cc4)cn23)ccn1`, 90.1% (inactive); as for `O=C(NCCCN1CCN(CCCNC(=O)C2CCCCC2)CC1)C1CCCCC1`, 99.9% (inactive).
On the same count and under the same terms, to `COc1ccc(/C=C/C(=O)c2ccc(B(O)O)cc2)cc1O` belongs 49.8% (inactive); to `NCCSC(c1ccccc1)(c1ccccc1)c1ccccc1`, -41.7% (active); to `COc1ccc(/C=C/C(=O)/C=C/c2cc3ccc(Cl)cc3[nH]c2=O)cc1`, 93.1% (inactive).
The same measure, in the same setting: as for `CCn1cc(C2NC(=O)c3cc(F)ccc3N2)c2cccc(Cl)c21` (stereo unspecified), the figure is 7.64% (active).
For `O=C(O)c1cn(C2CC2)c2cc(N3CCN(S(=O)(=O)c4ccc(Cl)c(Cl)c4)CC3)c(F)cc2c1=O`, the growth is 24.8% (inactive).
The same measure, in the same setting: as for `O=C(Nc1ccc(F)cc1)c1cc([N+](=O)[O-])ccc1O`, the figure is 63.9% (inactive); as for `O=C(Nc1ccc(I)cc1)c1cc([N+](=O)[O-])ccc1O`, 16.1% (inactive).
Consider `CC(C)(C)OC(=O)N[C@@H](Cc1ccccc1)C(=O)N(Cc1ccccc1)C1(C(=O)NCc2ccccc2)CCN(Cc2ccccc2)CC1`, for which the growth was 47% (inactive).
With `C=C1C(=O)O[C@H]2[C@H]1CC/C(COC(=O)NCc1cc(OC)cc(OC)c1)=C\CC[C@@]1(C)O[C@@H]21`, the growth was 63.8% (inactive).
The same measure, in the same setting: to `O=C(CN1CCN(c2cc3c(cc2F)c(=O)c(C(=O)O)cn3C2CC2)CC1)Nc1ccc(C(=O)/C=C/c2ccccc2)cc1` belongs 70.1% (inactive); to `C=C1C(=O)O[C@H]2[C@H]1CC/C(COC(=O)NCCc1cccc(OC)c1)=C\CC[C@@]1(C)O[C@@H]21`, 83.5% (inactive).
On the same count and under the same terms, to `COc1ccc(/C(=N/O)c2cc(OC)c(OC)c(OC)c2)c(OC)c1N` belongs 73.4% (inactive).
Consider `Cc1cccc(NC(=O)c2sc3nc4c(cc3c2N)CCCC4)c1`, for which the growth is 70.6% (inactive).
For the compound `O=S(=O)(NCCNc1cc(-c2cn(-c3ccccc3)nc2-c2ccccc2)ccn1)c1ccc(F)cc1`, the growth is 102% (inactive).
On the same count and under the same terms, as for `COc1ccc(/C=C2\CCCC3=C2NC(C)=NC3c2ccc(OC)c(OC)c2)cc1OC` (stereo unspecified), the figure is -47.8% (active); as for `N#Cc1ccc(NC(=O)c2ccc3cccnc3c2O)cc1`, 44.6% (inactive); as for `Cc1sc(N=Nc2ccc(N(C)C)cc2)[n+]([O-])c1C`, 112% (inactive).
Same read-out and setting: to `CCOC(=O)/C=C\C(=O)NC(N)=O` belongs 95.2% (inactive); to `CCSc1nnc(Nc2ccc(C(C)C)cc2)s1`, 92.7% (inactive); to `Clc1ccc([I+]c2ccc(Cl)cc2Cl)c(Cl)c1`, 58.3% (inactive).
Same read-out and setting: to `CC(=O)n1cc([C@H]2CC[C@H](c3cn(C(C)=O)c4ccccc34)c3c2[nH]c2ccccc32)c2ccccc21` belongs 87.3% (inactive); to `O=c1c2cccc3c(Nc4ccc(F)cc4)ccc(c32)c2nc3ccccc3n12`, 76.1% (inactive); to `Clc1nc(-c2cccnc2)nc2sc3c(c12)CCCCCC3`, 107% (inactive).
For `COc1cc(NC(=O)CCl)ccc(=O)c1`, the growth is 105% (inactive).
On the same count and under the same terms, to `CCn1cc(C(=O)O)c(=O)c2cc(F)c(N3CCN(S(=O)(=O)c4ccc(OC)c(OC)c4)CC3)cc21` belongs 104% (inactive); to `CC(=O)C1CCC(C)=CC1=O` (stereo unspecified), 103% (inactive); to `O=C(O)c1ccc(-n2cc(CNc3ccc(C(F)(F)F)cc3)c(-c3ccccc3)n2)cc1`, 108% (inactive).
Still for that read-out and setting: as for `COc1cc(OC)c(C(=O)/C=C/c2ccc(C#N)cc2)c(OC)c1`, the figure is 36.8% (inactive); as for `CCN(CC)CCCNc1nc(C)cc(Nc2ccc3nc(C)cc(N)c3c2)n1`, 97.6% (inactive).
On the same count and under the same terms, as for `Cc1ccnc2nc(C(=O)OCC(=O)Nc3ccc(-c4ccccc4)cc3)nn12`, the figure is 105% (inactive).

The test system of the next assay is KM12 colon. Described as above. The following applies: 10 µM unless noted.
`CCN(CC)CCC(=O)c1cccc2ccccc12`: the growth is 103% (inactive).
`COc1cc(C2C=C(C)N=C3SC=C(C)N32)cc(OC)c1OC` (stereo unspecified): the growth is -77% (active).
On the same count and under the same terms, to `O=C(CCCn1c2c(sc3ccccc32)c(=O)n2nnc(-c3ccccc3)c12)NCCc1cnc[nH]1` belongs -63% (active); to `O=c1oc2cc(OS(=O)(=O)c3ccc(F)cc3)ccc2c2c1CCCCC2`, 55.1% (inactive); to `C=C1C(=O)O[C@H]2[C@H]1CC/C(Cn1cc(-c3ccsc3)nn1)=C\CC[C@@]1(C)O[C@@H]21`, 34.3% (inactive).
The same measure, in the same setting: as for `Cc1cc(NC(=O)COC(=O)c2sc3cc(F)ccc3c2Cl)no1`, the figure is 108% (inactive).
With `CNC(=O)c1cc(Oc2ccc3c(c2)sc2nc(-c4ccc(Cl)cc4)cn23)ccn1`, the growth is 92.9% (inactive).
For the compound `O=C(NCCCN1CCN(CCCNC(=O)C2CCCCC2)CC1)C1CCCCC1`, the growth was 104% (inactive).
For the compound `COc1ccc(/C=C/C(=O)c2ccc(B(O)O)cc2)cc1O`, the growth was 9.39% (active).
Still for that read-out and setting: as for `NCCSC(c1ccccc1)(c1ccccc1)c1ccccc1`, the figure is 17.9% (inactive); as for `COc1ccc(/C=C/C(=O)/C=C/c2cc3ccc(Cl)cc3[nH]c2=O)cc1`, 72.5% (inactive); as for `CCn1cc(C2NC(=O)c3cc(F)ccc3N2)c2cccc(Cl)c21` (stereo unspecified), 19.2% (inactive).
In the case of `O=C(O)c1cn(C2CC2)c2cc(N3CCN(S(=O)(=O)c4ccc(Cl)c(Cl)c4)CC3)c(F)cc2c1=O`, the growth was 14.6% (inactive).
As for `O=C(Nc1ccc(F)cc1)c1cc([N+](=O)[O-])ccc1O`, the growth was 51.6% (inactive).
On the same count and under the same terms, as for `O=C(Nc1ccc(I)cc1)c1cc([N+](=O)[O-])ccc1O`, the figure is 21% (inactive).
On the same count and under the same terms, as for `CC(C)(C)OC(=O)N[C@@H](Cc1ccccc1)C(=O)N(Cc1ccccc1)C1(C(=O)NCc2ccccc2)CCN(Cc2ccccc2)CC1`, the figure is 18.7% (inactive); as for `C=C1C(=O)O[C@H]2[C@H]1CC/C(COC(=O)NCc1cc(OC)cc(OC)c1)=C\CC[C@@]1(C)O[C@@H]21`, 45.1% (inactive).
In the case of `O=C(CN1CCN(c2cc3c(cc2F)c(=O)c(C(=O)O)cn3C2CC2)CC1)Nc1ccc(C(=O)/C=C/c2ccccc2)cc1`, the growth was 25.3% (inactive).
Still for that read-out and setting: as for `C=C1C(=O)O[C@H]2[C@H]1CC/C(COC(=O)NCCc1cccc(OC)c1)=C\CC[C@@]1(C)O[C@@H]21`, the figure is 63.7% (inactive); as for `COc1ccc(/C(=N/O)c2cc(OC)c(OC)c(OC)c2)c(OC)c1N`, 23.8% (inactive); as for `Cc1cccc(NC(=O)c2sc3nc4c(cc3c2N)CCCC4)c1`, 22.9% (inactive).
On the same count and under the same terms, as for `O=S(=O)(NCCNc1cc(-c2cn(-c3ccccc3)nc2-c2ccccc2)ccn1)c1ccc(F)cc1`, the figure is 87.3% (inactive).
Still for that read-out and setting: as for `COc1ccc(/C=C2\CCCC3=C2NC(C)=NC3c2ccc(OC)c(OC)c2)cc1OC` (stereo unspecified), the figure is 6.19% (active).
Consider `N#Cc1ccc(NC(=O)c2ccc3cccnc3c2O)cc1`, for which the growth was 25.7% (inactive).
The same measure, in the same setting: as for `Cc1sc(N=Nc2ccc(N(C)C)cc2)[n+]([O-])c1C`, the figure is 91.7% (inactive); as for `CCOC(=O)/C=C\C(=O)NC(N)=O`, 106% (inactive); as for `CCSc1nnc(Nc2ccc(C(C)C)cc2)s1`, 83.9% (inactive).
On the same count and under the same terms, as for `Clc1ccc([I+]c2ccc(Cl)cc2Cl)c(Cl)c1`, the figure is 39.3% (inactive); as for `CC(=O)n1cc([C@H]2CC[C@H](c3cn(C(C)=O)c4ccccc34)c3c2[nH]c2ccccc32)c2ccccc21`, 64.4% (inactive); as for `O=c1c2cccc3c(Nc4ccc(F)cc4)ccc(c32)c2nc3ccccc3n12`, 74.4% (inactive).
For `Clc1nc(-c2cccnc2)nc2sc3c(c12)CCCCCC3`, the growth was 116% (inactive).
On the same count and under the same terms, to `COc1cc(NC(=O)CCl)ccc(=O)c1` belongs 89.6% (inactive); to `CCn1cc(C(=O)O)c(=O)c2cc(F)c(N3CCN(S(=O)(=O)c4ccc(OC)c(OC)c4)CC3)cc21`, 96.2% (inactive); to `CC(=O)C1CCC(C)=CC1=O` (stereo unspecified), 110% (inactive).
Regarding `O=C(O)c1ccc(-n2cc(CNc3ccc(C(F)(F)F)cc3)c(-c3ccccc3)n2)cc1`, the growth was 84.7% (inactive).
With `COc1cc(OC)c(C(=O)/C=C/c2ccc(C#N)cc2)c(OC)c1`, the growth is 7.74% (active).
The same measure, in the same setting: as for `CCN(CC)CCCNc1nc(C)cc(Nc2ccc3nc(C)cc(N)c3c2)n1`, the figure is 101% (inactive); as for `Cc1ccnc2nc(C(=O)OCC(=O)Nc3ccc(-c4ccccc4)cc3)nn12`, 119% (inactive).

These data come from PubChem BioAssay (NCI).
